{
  "source": "the supplement of paper PMC6555819",
  "data": [
    {"system": "VDR:RXRa (NR concentration 270 nM, RXRa partner concentration 90 nM)", "assay": "PBM binding z-score (relative to random genomic background probes); higher = stronger binding; sequences stand for … in GC…GCGATTGACAGCGTAGAATGAAGG", "experimental": "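Protein-binding microarray (Agilent 4x180K custom design, double-stranded 60-nt probes: 5' GC cap, 34-nt variable region, 24-nt constant primer region; full probe sequence given). Purified or IVT nuclear receptor:RXRα heterodimers (3:1 NR:RXRα, mostly 270:90 nM) or homodimers were incubated for 1 h in PBS with 2% milk and no ligand, then detected with Alexa488 antibodies. Fluorescence from o1-orientation probes (~5 replicates averaged) was converted to z-scores against 500 random hg19 background probes. Variable regions are seed direct-repeat (DR0–DR5) sites, all their single-nucleotide variants and half-site ablations.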", "values": [
      {"sequence": "TCTCGGAGGATACGAAAGGTCAGAGCTCGACATC", "PBM binding z-score": 2.6},
      {"sequence": "TCATACAGGTAAAGGTGAAAGTCGAACGATATGA", "PBM binding z-score": 1.13},
      {"sequence": "CATACAGGGTCAGCTAGGCCAGAGGAGGGACGGC", "PBM binding z-score": 3.53},
      {"sequence": "TCATATAGGTAAAAGGTAAAAGTCGGTGTGGTAA", "PBM binding z-score": 1.33},
      {"sequence": "TAGCCTAGGTCAATCAGGGGCCAGTATAGAAAGC", "PBM binding z-score": 2.32},
      {"sequence": "TCATATCGGTAAACAGGTGAAAGTCCGTAAGTTA", "PBM binding z-score": 0.935},
      {"sequence": "TCTTGTAGATCAACAGGAGGTTACGAAAGATCGA", "PBM binding z-score": 0.945},
      {"sequence": "AGAACGAGGGCAATGAGTTGCTAGCACGGGTGGC", "PBM binding z-score": 3.91},
      {"sequence": "TCGAGTAGGTTACCAATGGGGCATACAGCTTTCT", "PBM binding z-score": 0.221},
      {"sequence": "ATCTATAGGTAACCAAGTTCAGTGAATGCCGAAC", "PBM binding z-score": 5.03},
      {"sequence": "GGAACGAGGGCATTCGAGTTGTTAGCATGGCGAT", "PBM binding z-score": 2.82},
      {"sequence": "TCATATAGGTAAAGGGGAAAGTCGAACGATATGA", "PBM binding z-score": 0.735},
      {"sequence": "TCCCGGAGGACACGAAGGTCAGAGCTTTCCAGAG", "PBM binding z-score": 2.15},
      {"sequence": "ATATGTAGGTTATCGGGTGATTCAGTTTGCGCAT", "PBM binding z-score": 1.77},
      {"sequence": "TCATATAGGTAAAGGTGAATGTCGAACGATATGA", "PBM binding z-score": 0.919},
      {"sequence": "TCTAGTTGTTCAAAGGTCACACACTCGAAATGCG", "PBM binding z-score": 4.95},
      {"sequence": "CTTCAAAGTTCAAGGTAACGTAACAGAAAGCAGC", "PBM binding z-score": 3.51},
      {"sequence": "TCTAGTTGGTCACGGAGGTCACGCACGACGGGTA", "PBM binding z-score": 5.99},
      {"sequence": "CGTCCAAGGTCATAGGATGTCAGTGAAGACAGAT", "PBM binding z-score": 4.77},
      {"sequence": "ATCGAAAGGTCGATGAGGTGAGTATACACCGTTT", "PBM binding z-score": 5.2},
      {"sequence": "CCGCCTGGGGCAGAAAGGTTACCATACCATCCGG", "PBM binding z-score": 0.57},
      {"sequence": "AGAACCAGGGCACGCTGAGTTGATAGCAGAGTAG", "PBM binding z-score": 0.532},
      {"sequence": "GATGCAGGGTCAGCTAGAGGCCAGAGTATGGAAA", "PBM binding z-score": 3.11},
      {"sequence": "GAAACAGGGTCAAGGCCAGAGTACGCGTATTGAT", "PBM binding z-score": 4.6},
      {"sequence": "TCTCTTAGTTGAAGGGCAACCGACGAGTCCGTTT", "PBM binding z-score": 0.951},
      {"sequence": "CCTACTGAGCCAAAGGTCATTGATTCCAATGCTC", "PBM binding z-score": 4.81},
      {"sequence": "AGAACGAGGGCACGCTGAGTTGATAACAGAGTAG", "PBM binding z-score": 2.06},
      {"sequence": "CCTTACGGGTCACTCCAAGTTATAGCATCGGAGT", "PBM binding z-score": 2.82},
      {"sequence": "CCTACTGGGCCTAAAAGGTCATTGATGCCGATAA", "PBM binding z-score": 4.38},
      {"sequence": "CCTTACGGGTCATGGTTATAGCACGGGTGGTACG", "PBM binding z-score": 3.23},
      {"sequence": "ACTGACGGGTCAACGAGGTTATAGCACGCGTATA", "PBM binding z-score": 7.41},
      {"sequence": "CATACAGGGTCAGCTGGGCCAGAGTAGGGACGGC", "PBM binding z-score": 3.63},
      {"sequence": "ACTATTAGTGGACTTAGGGCAACCGATACGACGC", "PBM binding z-score": 0.119},
      {"sequence": "CCTTACGGGTCACTGCAGGTTATAGCATCGGAGT", "PBM binding z-score": 4.19},
      {"sequence": "CCAGACAGGTGATAAGGTAACTCAGCCTCGATTA", "PBM binding z-score": -0.000379},
      {"sequence": "TGTCAAAGTTCAAAGGTAATGTAAGTATCCACAC", "PBM binding z-score": 4.69},
      {"sequence": "CCTTACGGGTCACTGACAGGTTATAGCTTTTGGA", "PBM binding z-score": 3.56},
      {"sequence": "CCTGCTAAGTCATGGTCAGCTAATCTACAGTATG", "PBM binding z-score": -0.252},
      {"sequence": "AGTCAGAGTTCAGGACGAGGTAACGTAAAGCACG", "PBM binding z-score": 3.77},
      {"sequence": "GCATATAGGTAATACAAAGTGAAAGTCCGATTGT", "PBM binding z-score": -0.024}
    ]}
  ]
}
